Assay results from the supplement of paper PMC9694430.

test system: LOC_OS07G07230-cb001; test: thermal shift delta Tm vs DMSO control; higher = stronger stabilization (binding); settings: 12.5 µM; protein concentration 2 µM
Method in brief: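 Rice kinase domain constructs were expressed in E. coli, purified, and tested by differential scanning fluorimetry with compound added in DMSO. Each well of a 96-well plate held 19.5 μl of 2 μM kinase in 100 mM potassium phosphate pH 7.5, 150 mM NaCl, 10% glycerol and 5 × SYPRO Orange, and fluorescence was read from 25°C to 95°C at 0.05°C/s. The melting temperature shift is the mean of triplicates, taken against protein with DMSO alone after Boltzmann fitting.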

For COc1cc2ncnc(Nc3ccc(F)c(Cl)c3)c2cc1OCCCN1CCOCC1 [Gefitinib (ZD1839)], which “thermal shift delta Tm” value is on record?
Its value is 0.24 °C.

How did the “thermal shift delta Tm” value turn out when C[C@@H](N)c1ccc(C(=O)Nc2ccnc3[nH]ccc23)cc1 was run?
The value was -0.1 °C.

With Cc1ccc(C(=O)Nc2cccc(C(F)(F)F)c2)cc1Nc1nc(-c2cccnc2)nc2c1cnn2C as the compound, how does the “thermal shift delta Tm” value read?
The value was 0.06 °C.

How did the “thermal shift delta Tm” value turn out when O=C1NC(=O)/C(=C/c2ccc3nccc(-c4ccncc4)c3c2)S1 was run?
Its value is 0.79 °C.

How did the “thermal shift delta Tm” value turn out when Oc1c2ccccc2c2c3c(cccc13)N=N2 was run?
The value was -0.13 °C.

How did the “thermal shift delta Tm” value turn out when C=CC(=O)Nc1ccc2ncnc(Nc3cccc(Br)c3)c2c1 was run?
The value was 0.32 °C.

Which “thermal shift delta Tm” value does the source give for COc1cc2nccc(Oc3ccc(NC(=O)NC4CC4)c(Cl)c3)c2cc1C(N)=O [Lenvatinib (E7080)] here?
The value was 0.35 °C.

How did the “thermal shift delta Tm” value turn out when CN1CCCN(C(=O)c2cccc(-c3ccc(/C=C4/C(=O)Nc5ccc(Cl)cc54)o3)c2)CC1 was run?
The value was 0.77 °C.

CCc1cnn2c(NCc3ccc[n+]([O-])c3)cc(N3CCCC[C@H]3CCO)nc12 was tested. Which “thermal shift delta Tm” value did it give?
The value was 0.3 °C.

O=C(Nc1ccc(OC(F)(F)F)cc1)c1sccc1NCc1ccnc2ccccc12 was tested. Which “thermal shift delta Tm” value did it give?
The value was -0.46 °C.

For CCOC(=O)c1cnc2ccc(-c3cncc(NS(=O)(=O)c4ccccc4)c3)cn12, which “thermal shift delta Tm” value is on record?
Its value is 0.1 °C.

CCCNC(=O)Nc1ccc(Oc2ncnc3cc(OC)c(OC)cc23)cc1Cl was tested. Which “thermal shift delta Tm” value did it give?
The value was 0.03 °C.

Cc1cc(Nc2ncnc3ccc(-c4ccc(CNCCS(C)(=O)=O)o4)cc23)ccc1Oc1ccn2ncnc2c1 [HER2-Inhibitor-1] was tested. Which “thermal shift delta Tm” value did it give?
The value was 0.55 °C.

With COc1cc2c(Oc3ccc(NC(=O)C4(C(=O)Nc5ccc(F)cc5)CC4)cc3F)ccnc2cc1OCCCN1CCOCC1 as the compound, how does the “thermal shift delta Tm” value read?
Its value is 0.3 °C.

Which “thermal shift delta Tm” value does the source give for Cn1cc(-c2ccc3c(c2)CCN3C(=O)Cc2cccc(C(F)(F)F)c2)c2c(N)ncnc21 here?
Its value is 4.19 °C.

With O=C(c1ccc(Nc2nccc(-c3cc4ccccc4s3)n2)cc1)N1CCC(N2CCCC2)CC1 [IKK-16 (IKK Inhibitor VII)] as the compound, how does the “thermal shift delta Tm” value read?
Its value is 0.03 °C.

With Cc1cc(NC(=O)c2cccc(NC(=O)/C=C/CN(C)C)c2)ccc1Nc1nccc(-c2cccnc2)n1 as the compound, how does the “thermal shift delta Tm” value read?
The value was -0.14 °C.

With CC(C)[C@H](CO)Nc1nc(Nc2cccc(Cl)c2)c2ncn(C(C)C)c2n1 [Purvalanol A] as the compound, how does the “thermal shift delta Tm” value read?
Its value is -0.31 °C.

With C=CC(=O)Nc1cccc(Nc2nc(Nc3ccc(OCCOC)cc3)ncc2F)c1 as the compound, how does the “thermal shift delta Tm” value read?
Its value is 0.63 °C.

Which “thermal shift delta Tm” value does the source give for Cc1c(C(=O)Nc2ccc(Oc3ccnc4[nH]cc(-c5ccccc5)c34)c(F)c2)c(=O)n(-c2ccc(F)cc2)n1C here?
The value was -0.13 °C.

How did the “thermal shift delta Tm” value turn out when COc1cc(Nc2ncc(F)c(Nc3ccc4c(n3)N(COP(=O)(O)O)C(=O)C(C)(C)O4)n2)cc(OC)c1OC [Fostamatinib (R788)] was run?
The value was 0.44 °C.

How did the “thermal shift delta Tm” value turn out when CC(C)c1c2cc(-c3ccnc(NC4CCC(NC5CCOCC5)CC4)n3)ccc2nn1C (stereo unspecified) was run?
Its value is 0.55 °C.

With Cc1nc2ccc(-n3ncc(C(=O)c4cc5ccccc5[nH]4)c3N)cc2[nH]1 as the compound, how does the “thermal shift delta Tm” value read?
Its value is 0.11 °C.

With COc1cc2ncnc(Sc3nnc(C)s3)c2cc1OC as the compound, how does the “thermal shift delta Tm” value read?
The value was 1.4 °C.

How did the “thermal shift delta Tm” value turn out when CCOc1cn(-c2ccc(F)cc2C)nc1C(=O)Nc1ccc(Oc2ccnc3cc(OC)c(OC)cc23)c(F)c1 was run?
The value was 0.19 °C.

COc1ccc([C@@H]2OC[C@H]3[C@@H]2CO[C@@H]3c2ccc(O[C@@H]3O[C@H](CO)[C@@H](O)[C@H](O)[C@H]3O)c(OC)c2)cc1OC [Forsythin] was tested. Which “thermal shift delta Tm” value did it give?
Its value is 0.9 °C.
